From PubChem BioAssay
SKN-1 inh: suppressors of acrylamide-induced Pgst-4::GFP reporter in worms, primary screen, SKN-1 inhibitor project, whole organism, uHTS, GFP/RFP fluorescence ratio, strain VP596 | C. elegans VP596 Pgst-4::GFP/RFP ratio, 24 h | inhibition, % at 21.8 µM | 360,000 compounds, 0.49% hits | AID 624304, 2012;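 active = interference check ratio from 0.5 to 1.5 plus GFP to RFP signal ratio inhibition reaching or exceeding a fixed threshold, cut at about 30% in these data, passing the limit was not always enough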
SMARCA2 act: SMARCA2 (BRM) function activators, primary screen, cell-based, luminescence, high throughput | 370,000 compounds, 1% hits | MG213 cells, MMTV-luciferase reporter, dexamethasone, overnight | activation, % at 9.1 µM | AID 652017, 2013; in the data active = activation above about 7.8%
GRIN3A LBD mod: binders of NR3A ligand-binding domain, primary screen, biophysical, differential scanning fluorimetry, uHTS. NR3A LBD differential scanning fluorimetry, Tm shift; 0% = protein alone, 100% = glycine-bound protein. Glutamate receptor ionotropic, NMDA 3A (GRIN3A) ligand-binding domain. Tm shift relative to glycine control, % at 25 µM. 340,000 compounds, 2.5% hits;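 active = melting temperature shift of at least 10% of the positive control shift, at one fixed dose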
NadD inh: inhibitors of S. aureus NadD, primary screen, biochemical, colorimetric, uHTS; Nicotinate-nucleotide adenylyltransferase NadD (Staphylococcus aureus N315); purified NadD enzyme, colorimetric absorbance read-out; inhibition, % at 20 µM; 360,000 compounds, 0.78% hits; in the data active = inhibition above about 26%
esBAF inh: Bmi1 luciferase reporter increase in mESCs, primary screen, esBAF inhibitor project, mouse ES cells, Bmi1 luciferase knock-in, single point. 24 h; 100% = twice the neutral-well signal. reporter increase, % at 12.5 µM. 350,000 compounds, 2% hits; in the data active = activation above about 40%; inconclusive = no clear call, values can overlap the other calls;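 also: a rise in the Bmi1 reporter signal indicates esBAF inhibition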
Vif inh: HIV Vif self-association inhibitors, primary screen, imaging, HEK293T, single point; HEK293T cells, Vif self-association by quenched fluorescence, 24 h; inhibition, % at 7.49 µM; 340,000 compounds, 0.35% hits; AID 602346, 2012; in the data active = inhibition above about 50%, passing the limit was not always enough; inconclusive = no clear call, values can overlap the other calls; inactive = below about 31%
SMARCA2 conf: SMARCA2 (BRM) function activators, confirmation, cell-based, luminescence, triplicate; shares compounds with SMARCA2 act; MG213 cells, MMTV-luciferase with dexamethasone, overnight; MG213 cells expressing E1A, Rb sequestered; DMSO wells 0%, reference activator 100%; activation, % at 9.1 µM; 3,500 compounds, 30% hits; AID 652260, 2013;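 active = activation above its plate's cutoff, the mean activation of tested wells plus 3 SD, cut at about 7.9% in these data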
VP16 Luc act: GAL4-VP16 luciferase reporter activation, counter-screen for SMARCA2 (BRM) activator project, cell-based, pG5luc, luminescence, high throughput | shares compounds with SMARCA2 act | HEK293 GAL4-VP16 pG5luc reporter; scaled: DMSO wells 0%, SAHA wells 100% | activation, % at 9.1 µM | 3,500 compounds, 41% hits;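 active = activation above the solvent-only control well mean plus 3 SD, averaged across control plates, cut at about 5.2% in these data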
Large screens that a line does not name were inactive (follow-up assays come after a bar, where shown). Sampled rows, rich in hits. Any-hit rate of the full collection: about 5.2%.

COC(=O)/C=C1\C(=O)N(c2nc3ccccc3s2)C(=S)N1c1ccc(F)cc1	SMARCA2 act 8.6 | SMARCA2 conf inactive | VP16 Luc act inactive
CCCCOc1ccc(C(=O)NCCc2ccccc2)cc1	SMARCA2 act 8.4 | SMARCA2 conf inactive | VP16 Luc act 12.6
CN1CCN(C(=O)C[C@H]2CC[C@H]3[C@@H](COC[C@@H](O)CN3C(=O)C3CCOCC3)O2)CC1	none (no result: SKN-1 inh, SMARCA2 act, GRIN3A LBD mod, NadD inh, Vif inh)
CC(=O)Nc1cc(C(=O)OCC(=O)c2ccccc2)ccc1C	SMARCA2 act 8.3 (no result: esBAF inh) | SMARCA2 conf inactive | VP16 Luc act 10
CCC(=O)Oc1ccc2oc(=O)cc(C)c2c1	SMARCA2 act 13 | SMARCA2 conf inactive | VP16 Luc act inactive
Cc1ccc(C)c(C(=O)COC(=O)c2cccc(N3C(=O)c4c(C)nc5ccccc5c4C3=O)c2)c1	SMARCA2 act 14 (no result: esBAF inh) | SMARCA2 conf inactive | VP16 Luc act inactive
Cc1cc(C)cc(NC(=O)CSc2nnc(-c3ccccc3C)o2)c1	none
Clc1nssc1=Nc1ccccc1	none (no result: SMARCA2 act, esBAF inh)
COC(=O)C[C@@H]1C[C@H]2c3cc(NC(=O)Nc4ccc(C(F)(F)F)cc4)ccc3O[C@H]2[C@H](CO)O1	none (no result: SKN-1 inh, SMARCA2 act, GRIN3A LBD mod, NadD inh, Vif inh)
CC(CCc1ccccc1)NC(=O)CN1CCN(c2ccccc2)CC1 (centres undefined)	SMARCA2 act 8.7 | SMARCA2 conf inactive | VP16 Luc act inactive
Cc1ccc2nc(-c3ccc(N4C(=O)CC(N5CCN(CCO)CC5)C4=O)cc3)sc2c1 (centres undefined)	SMARCA2 act 8.6 (no result: esBAF inh, Vif inh) | SMARCA2 conf inactive | VP16 Luc act inactive
Cc1cccc2c1ncc1c(=O)n(-c3ccccc3)[nH]c12	SMARCA2 act 12, esBAF inh inconclusive | SMARCA2 conf inactive | VP16 Luc act 11
COc1ccc2c(c1)[nH]c1c(=O)n(Cc3ccncc3)cnc12	SMARCA2 act 8.6 (no result: esBAF inh) | SMARCA2 conf inactive | VP16 Luc act inactive
Cc1cc(C)cc(NC(=O)c2cc(Cl)sc2Cl)c1	none (no result: esBAF inh)
COc1ccc(Nc2c(-c3ccco3)nc3cccc(C)n23)cc1	none
O=C(NC(=S)N(Cc1ccccc1)Cc1ccccc1)C1CCCCC1	none (no result: Vif inh)
N#C/C(C(=O)NCc1ccccc1)=C1/N=C(NC(=O)c2ccco2)c2ccccc21	SMARCA2 act 10, esBAF inh 47 | SMARCA2 conf inactive | VP16 Luc act inactive
COc1cc(NC(=O)CN(C)S(=O)(=O)c2cccs2)cc(OC)c1	none
C[C@@H]1CN([C@@H](C)CO)C(=O)c2cccc(NC(=O)c3cnccn3)c2O[C@@H]1CN(C)S(=O)(=O)c1ccc(F)cc1	none (no result: SKN-1 inh, SMARCA2 act, GRIN3A LBD mod, NadD inh, Vif inh)
CO[C@H]1CN(C)C(=O)c2cc(NC(C)=O)ccc2OC[C@H](C)N(C(=O)Cc2cccnc2)C[C@@H]1C	none (no result: SKN-1 inh, SMARCA2 act, GRIN3A LBD mod, NadD inh, Vif inh)
O=C(C[C@@H]1C=C[C@@H](NC(=O)Nc2cc(F)ccc2F)[C@H](CO)O1)Nc1ccccc1	none (no result: SKN-1 inh, SMARCA2 act, GRIN3A LBD mod, NadD inh, Vif inh)
COC(=O)C1C(=O)c2c([nH]c(C(=O)OC3CCCC3)c2C)CC1C (centres undefined)	SMARCA2 act 8.2, esBAF inh 75.6 | SMARCA2 conf inactive | VP16 Luc act 8.4
CC(=O)c1sc(NC(=O)CCS(=O)(=O)c2ccccc2)nc1C	SMARCA2 act 11 (no result: esBAF inh) | SMARCA2 conf 7.8 | VP16 Luc act inactive
Cn1c(N)c(C(=O)COC(=O)c2cc(S(=O)(=O)N3CCOCC3)ccc2F)c(=O)n(C)c1=O	SMARCA2 act 37 | SMARCA2 conf 9.9 | VP16 Luc act inactive
C[C@H]1CN([C@@H](C)CO)C(=O)Cc2cc(NS(=O)(=O)c3cn(C)cn3)ccc2O[C@@H]1CN(C)Cc1ccc(C(F)(F)F)cc1	none (no result: SKN-1 inh, SMARCA2 act, GRIN3A LBD mod, NadD inh, Vif inh)
COc1cc(/C=N/NC(=O)c2nonc2C)ccc1O	SMARCA2 act 9.4 | SMARCA2 conf inactive | VP16 Luc act inactive
CC(=O)N1CCn2c3ccc(C)cc3c3cccc1c32	SMARCA2 act 8.4 | SMARCA2 conf inactive | VP16 Luc act inactive
O=C(NCCc1ccccc1)c1cnc2sccn2c1=O	SMARCA2 act 9.6 | SMARCA2 conf 8.3 | VP16 Luc act 9.4
O=C(Nc1ccc(F)cc1)N1C[C@H]2[C@@H](c3ccccc31)[C@H](CO)N2C(=O)Cc1ccccc1	none (no result: SKN-1 inh, SMARCA2 act, GRIN3A LBD mod, NadD inh, Vif inh)
CCOc1ccc(C(=O)Nc2ccc(Cc3ccncc3)cc2)cc1Br	none
Cc1cc2c(n1-c1ccc(Cl)cc1)CC(C)(C)CC2=O	none
CN(c1cccc(NC(=O)COc2ccc(Cl)cc2Cl)c1)S(C)(=O)=O	SMARCA2 act 9.4 | SMARCA2 conf inactive | VP16 Luc act 9.1
Cc1ccc(S(=O)(=O)NNC(=O)Nc2ccc(Cl)c(Cl)c2)cc1	none (no result: esBAF inh)
Cc1ccsc1/C=N/Nc1nc2ccccc2[nH]1	SMARCA2 act 12 (no result: esBAF inh) | SMARCA2 conf 13 | VP16 Luc act 15
O=C(NCCc1ccccc1)c1coc(=O)c(Br)c1	SMARCA2 act 27 | SMARCA2 conf inactive | VP16 Luc act inactive
O=C(Nc1nccs1)c1ccc(COc2ccc(Cl)cc2)o1	none (no result: esBAF inh)
O=C(N/N=C/C(Cl)=C\c1ccccc1)c1ccco1	SMARCA2 act 12 (no result: esBAF inh) | SMARCA2 conf inactive | VP16 Luc act 8.3
O=C(C[C@H]1C=C[C@H](NS(=O)(=O)c2ccc(F)cc2)[C@@H](CO)O1)NCc1ccc(Cl)c(Cl)c1	none (no result: SKN-1 inh, SMARCA2 act, GRIN3A LBD mod, NadD inh, Vif inh)
COc1ccc(S(=O)(=O)N(C)C[C@H]2OCCCC[C@@H](C)Oc3ccc(NS(=O)(=O)c4cn(C)cn4)cc3C(=O)N([C@@H](C)CO)C[C@H]2C)cc1	none (no result: SKN-1 inh, SMARCA2 act, GRIN3A LBD mod, NadD inh, Vif inh)
Brc1ccccc1-n1nnc(-c2nccs2)n1	SMARCA2 act 8.3, esBAF inh inconclusive | SMARCA2 conf inactive | VP16 Luc act 16
CC(=O)c1ccc(NCCCN2CCC(C(O)(c3ccccc3)c3ccccc3)CC2)cc1	SMARCA2 act 9.6 (no result: SKN-1 inh, GRIN3A LBD mod, NadD inh, esBAF inh, Vif inh) | SMARCA2 conf inactive | VP16 Luc act inactive
COc1ccc(CNc2nc3ccccc3n2C)c(OC)c1	SMARCA2 act 8.0 (no result: esBAF inh) | SMARCA2 conf 10.3 | VP16 Luc act 10.3
O=c1c2ccccc2n(CC(O)CN2CCCCC2)c2ccccc12 (centres undefined)	SMARCA2 act 9.4 (no result: Vif inh) | SMARCA2 conf inactive | VP16 Luc act inactive
